PubChem BioAssay (EPA / NIEHS)
Results filed as inconclusive are left out. Activity calls are given as the source filed them. How the source made its calls: active means hit-call score of the fitted dose curve at least 0.9, where 1 is the maximum; inconclusive means response in the unintended direction; inactive means score below 0.9.

target: Cellular tumor antigen p53 (Homo sapiens) (UniProt P04637); experiment: TOX21_p53_BLA_p4_ratio: Tox21 HCT-116 p53 Agonism Beta-lactamase Assay, Ratio, Phase 4 (AID 2283601)
How it was run: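 HCT-116 p53 beta-lactamase reporter cells (4000/well) preincubated 5 h, then compound (217-fold dilution of DMSO stock) for 16 h at 37C. CCF4-AM substrate added 2 h at room temperature; 460/530 nm emission ratio fitted upward versus DMSO.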

Cellular tumor antigen p53 (Homo sapiens), sequence (P04637 whole entry, looked up): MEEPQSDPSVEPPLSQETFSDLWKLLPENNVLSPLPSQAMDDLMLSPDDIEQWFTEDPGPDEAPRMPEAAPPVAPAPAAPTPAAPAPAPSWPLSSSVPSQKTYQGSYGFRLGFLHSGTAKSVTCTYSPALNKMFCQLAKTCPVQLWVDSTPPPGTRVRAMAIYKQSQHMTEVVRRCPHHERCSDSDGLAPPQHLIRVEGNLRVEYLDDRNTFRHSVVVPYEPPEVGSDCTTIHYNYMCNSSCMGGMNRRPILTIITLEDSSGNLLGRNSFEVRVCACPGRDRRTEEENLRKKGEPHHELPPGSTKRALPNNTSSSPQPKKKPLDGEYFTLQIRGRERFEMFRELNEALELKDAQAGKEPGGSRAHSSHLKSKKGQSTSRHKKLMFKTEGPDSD

| SMILES | outcome | AC50 |
| --- | --- | --- |
| CCNC(=O)N1CCN(CCCC(c2ccc(F)cc2)c2ccc(F)cc2)CC1 | inactive |  |
| CN1CCN(CCC=C2c3ccccc3Sc3ccc(S(=O)(=O)N(C)C)cc32)CC1 |  | 43.7 µM (active) |
| COC(=O)C1=C(C)NC(C)=C(C(=O)O[C@@H]2CCCN(Cc3ccccc3)C2)[C@@H]1c1cccc([N+](=O)[O-])c1 | inactive |  |
| CCCC[P+](C)(CCCC)CCCC | inactive |  |
| O=C(O[C@H]1CN2CCC1CC2)N1CCc2ccccc2[C@@H]1c1ccccc1 | inactive |  |
| S=c1nccc[nH]1 | inactive |  |
| CCOc1ccc(NC(C)=O)cc1N | inactive |  |
| CCOC(=O)NNc1ccc(N(CC)CC(C)O)nn1 (centres undefined) | inactive |  |
| O=C(O)c1ccc(OCCCOc2ccc(C(=O)O)cc2)cc1 | inactive |  |
| CCCCCCCCCCCC(=O)OC[C@@H](O)[C@H]1OC[C@H](OCCO)[C@H]1OCCO | inactive |  |
| Cc1c(C(=O)O)cccc1[N+](=O)[O-] | inactive |  |
| CC(C)(C)NC[C@H](O)COc1ccccc1C1CCCC1 | inactive |  |
| c1ccc(CNCCNCc2ccccc2)cc1 | inactive |  |
| CCOC(=O)c1cnc2c(cnn2CC)c1NN=C(C)C | inactive |  |
